# KB-3-1 tox = KB-3-1 parental cell cytotoxicity; Potency, µM (series often up to 46.1 µM), actives largely listed as cytotoxic; 400,000 compounds, 1.4% hits; KB-3-1 viability, CellTiter-Glo ATP luminescence, 72 h; further: nearly all actives have a fitted effect of over 60% in size
#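 Cytotoxicity in the drug-sensitive parental line KB-3-1 was scored as loss of CellTiter-Glo luminescence following 72 h incubation with compound. Values come from curve fitting of normalized concentration-response data.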
# KB-V1 MDR tox = kills drug-selected multidrug resistant KB-V1 cells; Potency, µM (doses to about 46.1 µM), most hits filed as cytotoxic; AID 1347076; KB-V1 MDR cells viability, CellTiter-Glo, 72 h; 400,000 compounds, 3.4% hits; further: nearly all actives have a fitted effect of over 60% in size
#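 Luminescent ATP read-out (CellTiter-Glo, 10 min) measures survival of drug-selected KB-V1 MDR cells after 72 h, 37 degrees C compound exposure. Medium: phenol-red-free DMEM, 10% FBS. Values from fitted concentration-response curves.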
# HT1080 IDH1KD tx = kills HT-1080 cells with IDH1 knockdown; HT-1080 IDH1 knockdown viability, ATP luminescence, 48 h; Potency, µM (doses to about 46.1 µM), usual class: cytotoxic; 360,000 compounds, 2% hits
#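 In this qHTS, HT-1080 cells depleted of IDH1 are exposed for 48 h at 37 °C to compound titrations. Toxicity is scored from CellTiter-Glo luminescence, with DMSO as full viability and medium alone as none.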
# HT1080-NT tox = kills 2HG-producing HT-1080-NT fibrosarcoma cells; HT-1080-NT fibrosarcoma viability, CellTiter-Glo ATP luminescence, 48 h; Potency, µM (highest dose often 46.1 µM), usual class: cytotoxic; 360,000 compounds, 1.6% hits;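 further: NT is the 2HG producing partner of a matched IDH1 knockdown line; nearly all actives have a fitted effect of over 55% in size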
#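 Viability by CellTiter-Glo luminescence after 48 h compound exposure at 37C of HT-1080-NT cells (750/well, RPMI, 5% FBS). % activity scaled between DMSO wells and medium-only wells, then curve-fitted and categorized by curve class.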
# Hits are given with their value; . = inactive; ? = inconclusive; / = no result given. The list is not random: actives were taken first. Their share in the collection is about 5.7%. The call rests on the fitted dose curve; in most records, active means well fitted curve in the direction sought with a large enough effect; inconclusive means small, poorly fitted or top-dose-only effect, or another doubt; inactive means no such curve, though single readings can be large; an effect the other way counts as inactive or inconclusive.
SMILES,KB-3-1 tox,KB-V1 MDR tox,HT1080 IDH1KD tx,HT1080-NT tox
O=C1CCC(=O)c2ccc3c4c(ccc1c24)CC3,.,.,.,.
Cc1ccc(OCC(=O)Nc2ccccc2Sc2ccccc2)c([N+](=O)[O-])n1,.,18µM,.,.
COC(=O)c1cc2occc2n1Cc1nc(-c2ccccc2)oc1C,.,.,/,/
COc1ccc2c(CNCc3cccs3)c(C(=O)O)n(Cc3ccccc3F)c2c1,.,.,/,/
CCCN(C(=O)CCc1nc(-c2ccc(OC)cc2)no1)c1ccccc1F,.,.,/,/
Nc1cccc2[nH]c(=O)c3ccccc3c12,?,.,.,.
O=C(/C=C/c1cn(-c2ccccc2)nc1-c1ccccc1)Nc1ccc(C(=O)O)cc1,.,.,23µM,?
COc1cccc(NC(=O)CNS(=O)(=O)c2ccc(Cl)cc2)c1,.,.,.,.
COc1ccc(-c2ccc(C(=O)NCc3ccc(N4CCN(C)CC4)cc3)c3occc23)c(C)c1,?,.,?,23µM
CCCCCCOc1ccc(/C=C/C(=O)Nc2sc3c(c2C(=O)OC)CCC3)cc1OC,.,?,/,/
O=C(c1cccs1)c1no[n+]([O-])c1C(=O)c1cccs1,?,?,?,18µM
CC(NC(=O)Cn1c(=O)oc2cc(S(=O)(=O)NCc3ccccc3)ccc21)c1ccccc1 (stereo unspecified),.,.,/,/
CCCCOc1ccc(CNC(=O)c2cnc3sc(N4CCC(C)CC4)nn3c2=O)cc1,.,.,/,/
COc1ccc(CCNC(=O)c2cnn(-c3ccc(F)cc3)c2C2CCN(C(=O)OC(C)(C)C)CC2)c(OC)c1,.,?,/,/
CN(C)c1ccc(/C=N/Nc2nc3ccccc3o2)cc1,.,.,?,.
CC(=O)Oc1ccc2cc(-c3nc4c(s3)CCc3ccccc3-4)c(=O)oc2c1,?,.,/,/
COc1ccccc1N1CCN(CCCNC(=O)c2cnn(-c3ccccc3)c2C2CCN(C(=O)OC(C)(C)C)CC2)CC1,.,.,/,/
Oc1ccc(/C=N/NC(=S)N/N=C/c2ccc(O)cc2)cc1,.,.,?,?
CN1C(=O)C2(SCC(=O)N2c2ccc(Cl)cc2)c2ccccc21 (stereo unspecified),.,.,/,/
CC(=O)NC(c1ccc(C(C)C)cc1)c1ccc2cccnc2c1O (stereo unspecified),0.651µM,?,?,?
COc1ccc(-c2cc3nc(CCl)[nH]c(=O)c3s2)cc1,?,?,16µM,16µM
CCCCN(CCCN)c1ccc(Br)cn1,/,/,.,.
CCOc1cccc(CN2CCCC(C(=O)Nc3cccc(-n4cccn4)c3)C2)c1 (stereo unspecified),/,/,.,.
CCOC(=O)CSc1nc(N)c(C#N)c(-c2cccs2)c1C#N,.,.,.,.
COc1cccc(CNC(=O)c2cc(-c3ccc(Cl)cc3)n[nH]2)c1,.,.,/,/
SMILES,KB-3-1 tox,KB-V1 MDR tox,HT1080 IDH1KD tx,HT1080-NT tox
CCN(CC(=O)NCc1ccc(F)cc1)C(=O)/C=C/c1ccc(OC)cc1,.,.,.,.
CN(C)c1ccc(C=c2c3cc([N+](=O)[O-])ccc3n3c2cc(-c2ccccc2)[n+]3C)cc1,5.2µM,.,10µM,?
COc1ccc(Cl)cc1NS(=O)(=O)c1ccc(OC)c(OC)c1,.,16µM,.,.
CCc1ccccc1NC(=O)CSc1nncn2c1cc1oc(C)cc12,.,.,/,/
COc1ccc(NC(=O)Nc2cccc([N+](=O)[O-])c2)cc1Cl,.,15µM,.,.
CNc1c(NC(=O)c2cc(OC)cc(OC)c2)c(=O)oc2ccccc12,.,.,/,/
COc1ccc(/C=N/NC(=O)c2cc3cc(OC)c(OC)cc3[nH]2)cc1,.,.,.,.
Cc1ccc2c(CC(=O)NCc3ccco3)coc2c1C,7.3µM,5.8µM,7.3µM,5.2µM
CN1CCN(CCC(=O)N/N=C/c2ccccc2F)CC1,.,.,.,.
CN(C)S(=O)(=O)c1cccc(NC(=O)COc2ccccc2C(=O)NCc2ccccc2)c1,?,10.3µM,.,.
O=C(c1ccco1)N1CCN(c2nnc(-c3ccccc3)c3ccccc23)CC1,.,16µM,.,.
O=C(Nc1ccccc1F)c1ccc(CN2CCc3ccccc3C2)cc1,9.2µM,21µM,.,.
COc1cc(C(=O)N2CCN(c3ccccc3)CC2)c2ccccc2n1,0.581µM,?,0.517µM,?
S=C(NCCCc1cnc[nH]1)NCCCN(CCc1ccc(Cl)cc1)c1ccc(Br)cn1,.,.,/,/
Cc1ccc(S(=O)(=O)Nc2cc(=O)[nH]c(SCC(=O)Nc3cccc(C(F)(F)F)c3)n2)cc1,.,.,.,.
Cc1ccc(-n2c(-c3ccccc3)nsc2=NC#N)cc1,.,.,/,/
C#CCSC1=C(C#N)C(c2cccs2)C(C(=O)OCC)=C(C)N1 (stereo unspecified),.,10µM,.,.
CCOc1cc(S(=O)(=O)N2CCN(S(=O)(=O)CC)CC2)c(OCC)cc1-n1cnnn1,.,.,.,.
O=C(Cn1cnc2onc(-c3ccc(F)cc3)c2c1=O)Nc1cccc(C(F)(F)F)c1,.,?,/,/
O=C(Nc1ccccc1)C1=C[C@H](c2csc3ccccc23)C[C@H](OCCCCO)O1,.,.,.,.
COC(=O)CNC(c1ccccc1)c1cc(Br)ccc1NC(=O)CNC(=O)OCc1ccccc1 (stereo unspecified),.,?,21µM,?
Cc1nc2ccc(NS(=O)(=O)c3ccc(F)cc3F)cc2s1,?,4.1µM,.,.
CCN(CC)C(=O)c1sc(NC(=O)c2ccc(Br)o2)c(C(=O)OC)c1C,.,9.2µM,.,.
CCN1CCN(c2cccc(Nc3nn4c(=O)c5ccccc5nc4s3)c2)CC1,.,.,/,/
CC(OC(=O)c1cc(Br)ccc1O)C(=O)Nc1ccc(S(=O)(=O)N2CCCC2)cc1 (stereo unspecified),?,23µM,?,?
SMILES,KB-3-1 tox,KB-V1 MDR tox,HT1080 IDH1KD tx,HT1080-NT tox
CCOC(=O)/C=C/C(=O)Nc1ccccc1-c1ccccc1NC(=O)/C=C/C(=O)OCC,?,.,23.1µM,?
CC(=NNc1nc2ccccc2s1)c1ccncn1,7.3µM,?,?,?
Cc1cc(Br)cn2c(Cc3ccccc3)c(-c3cccc(Br)c3)nc12,.,?,.,.
Fc1cc(NCc2ccccc2)nc(NCc2ccccc2)n1,.,.,.,.
O=C1c2ccccc2C(=O)N1Nc1ccccc1,.,.,.,?
Cc1cc[n+](CC(=O)c2ccc(F)cc2)c2ccccc12,.,.,/,/
COc1ccc2nc(N=Nc3ccc(O)c4ccccc34)sc2c1,?,?,5.8µM,7.31µM
COc1cccc(CNC(=O)C(=O)NCC(c2ccco2)S(=O)(=O)c2cccs2)c1 (stereo unspecified),.,.,/,/
CC(C)C(C)(C#N)NC(=O)CSc1ncnc2sc(-c3ccccc3)cc12 (stereo unspecified),.,23.1µM,.,12.6µM
C=C1CC(COc2cc(=O)oc3ccccc23)(c2ccccc2)OC1=O (stereo unspecified),10µM,?,5.2µM,16µM
Cc1nn(C)c(C(=O)Nc2ccn(Cc3c(F)c(F)cc(F)c3F)n2)c1[N+](=O)[O-],.,13µM,.,.
CCN(CC)C(=O)CN1C(=O)C2(OCC(C)(c3ccccc3)CO2)c2ccccc21 (stereo unspecified),.,.,.,.
Cc1ccc(CN(Cc2cc3cc(C)ccc3[nH]c2=O)Cc2nnnn2Cc2ccccc2)cc1,?,.,/,/
Cc1ccc(S(=O)(=O)Nc2cc(Cl)c3oc4c(c3c2)C(=O)CC(C)(C)C4)cc1,.,?,/,/
